In PubChem BioAssay (EPA / NIEHS) one finds outcome and AC50 data, which are given here for 14 compounds.

Read-out in assay [1]: Monokine induced gamma interferon (MIG), CXCL9 (gene 4283)
Nature of the assay: BSK_3C_MIG: BioMAP Diversity Plus: 3C Assay for Monokine induced gamma interferon (MIG) Biomarker Activity (AID 2283021). Conditions: primary human endothelial cells (HUVEC); actives raise or lower the signal. The gist of the method: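 HUVEC primary endothelial cultures dosed with chemical; MIG quantified by ELISA at 24 h. Data fitted bidirectionally against DMSO control, with parallel SRB total-protein staining for cytotoxicity.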

Assay [2] is described as follows: BSK_3C_SRB: Viability Assessment in the BioMAP Diversity Plus: 3C Assay (AID 2283023).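 Note: fitted both ways against DMSO so a hit may be signal rise or drop.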 To be noted: primary human endothelial cells (HUVEC). The method in brief:
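Human umbilical vein endothelial cells in the 3C system, treated 24 h. Total protein measured by 0.1% sulforhodamine B staining after 10% TCA fixation, read at 560 nm; bidirectional fit versus DMSO.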

Read-out in assay [3]: Matrix Metallopeptidase 1 (MMP1), MMP1 (gene 4312)
Nature of the assay: BSK_BE3C_MMP1: BioMAP Diversity Plus: BE3C Assay for Matrix Metallopeptidase 1 (MMP1) Biomarker Activity (AID 2283024). Conditions: primary human bronchial epithelial cells; actives raise or lower the signal. The gist of the method: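 Human primary bronchial epithelial cells (BE3C system) dosed for 24 h; MMP-1 quantified by ELISA. Bidirectional fit against DMSO; cytotoxicity tracked in parallel cultures by SRB total-protein staining.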

The nature of assay [4]: BSK_3C_Vis: BioMAP Diversity Plus: 3C Assay for Morphology Visualization (AID 2283025).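 For AC50: light microscopy image of cell morphology used as background control.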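 Note: fitted both ways so gain or loss versus DMSO counts.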 To be noted: primary human endothelial cells (HUVEC). The gist of the method:
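Human umbilical vein endothelial cell morphology was inspected by light microscopy 24 h after chemical dosing; scored bidirectionally relative to DMSO.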

Read-out in assay [5]: Pselectin, SELP (gene 6403)
Briefly: BSK_4H_Pselectin: BioMAP Diversity Plus: 4H Assay for Pselectin Biomarker Activity (AID 2283026). To be noted: primary human endothelial cells (HUVEC); actives raise or lower the signal. The method in brief:
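Primary human umbilical vein endothelial cells were treated 24 h, and cell-surface P-selectin was then quantified by ELISA. Bidirectional fit versus DMSO; cytotoxicity checked in parallel cultures by SRB total-protein staining.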

Assay [6] is described as follows: BSK_4H_SRB: Viability Assessment in the BioMAP Diversity Plus: 4H Assay (AID 2283027).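 For AC50: curves fitted both ways versus DMSO so AC50 may be loss or gain.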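 Note: cells exposed to compound for 24 h before staining.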 Conditions: primary human endothelial cells (HUVEC). The method in brief: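 Human umbilical vein endothelial cells, 24 h after chemical dosing; total protein measured by 0.1% sulforhodamine B staining after 10% TCA fixation, read at 560 nm. Bidirectional fitting against DMSO.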

Assay [7] is described as follows: BSK_BE3C_SRB: Viability Assessment in the BioMAP Diversity Plus: BE3C Assay (AID 2283028).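 For AC50: fitted both ways so AC50 may mark signal gain or loss versus DMSO.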 To be noted: primary human bronchial epithelial cells. The method in brief: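 Human bronchial epithelial primary cells in confluent culture, 24 h after chemical dosing; total protein by 0.1% SRB staining after 10% TCA fixation, read at 560 nm. Bidirectional fitting versus DMSO baseline.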

Read-out in assay [8]: Urokinase-type plasminogen activator receptor (uPAR), PLAUR (gene 5329)
Briefly: BSK_4H_uPAR: BioMAP Diversity Plus: 4H Assay for Urokinase-type plasminogen activator receptor (uPAR) Biomarker Activity (AID 2283030). Conditions: primary human endothelial cells (HUVEC); actives raise or lower the signal. The method in brief: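 Human umbilical vein endothelial cells in the 4H system, 24 h after chemical dosing. Cell-surface uPAR measured by ELISA, fitted in both directions versus DMSO; cytotoxicity checked by SRB total protein in parallel cultures.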

Assay [9] deals with human Vitamin D Receptor (VDR), VDR (gene 7421) (UniProt P11473). Briefly: ATG_VDR_TRANS: Attagene TRANS-FACTORIAL HepG2 Assay for human Vitamin D Receptor (VDR) (AID 2283022; active = hit-call score of the fitted dose curve at least 0.9, where 1 is the maximum). The method in brief:
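HepG2 cells were transiently transfected with GAL4-UAS reporter units and a chimeric VDR-Gal4 construct, then dosed for 24 hours. Reporter mRNA was quantified by RT-PCR, fluorescent labeling, HpaI digestion and capillary electrophoresis; gain of signal analysed vs DMSO.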

Read-out in assay [10]: Thrombomodulin, THBD (gene 7056)
Briefly: BSK_3C_Thrombomodulin: BioMAP Diversity Plus: 3C Assay for Thrombomodulin Biomarker Activity (AID 2283029). Conditions: primary human endothelial cells (HUVEC); actives raise or lower the signal. The gist of the method: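 Human umbilical vein endothelial cells were exposed to chemicals for 24 h; cell-surface thrombomodulin quantified by ELISA, with bidirectional fitting against DMSO baseline.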

Structures are written as SMILES. Inconclusive results are not listed. Activity calls are given as the source filed them. Rule for the calls, unless noted: active = hit-call score of the fitted dose curve at least 0.9, where 1 is the maximum; inactive = score below 0.9.

human Vitamin D Receptor (VDR), VDR (gene 7421), sequence (P11473 whole entry, looked up, the tested form may be a part): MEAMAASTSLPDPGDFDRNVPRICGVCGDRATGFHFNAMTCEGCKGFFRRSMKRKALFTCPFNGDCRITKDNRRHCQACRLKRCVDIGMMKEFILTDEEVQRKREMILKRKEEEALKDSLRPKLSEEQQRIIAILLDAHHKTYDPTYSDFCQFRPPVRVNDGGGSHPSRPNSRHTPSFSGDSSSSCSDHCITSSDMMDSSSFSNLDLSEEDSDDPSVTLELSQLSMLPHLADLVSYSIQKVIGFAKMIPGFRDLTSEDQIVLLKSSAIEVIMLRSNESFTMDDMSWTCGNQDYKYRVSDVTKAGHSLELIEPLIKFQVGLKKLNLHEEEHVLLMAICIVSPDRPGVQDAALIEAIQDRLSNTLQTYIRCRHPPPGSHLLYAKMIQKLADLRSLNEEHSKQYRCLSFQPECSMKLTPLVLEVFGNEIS

For the compound `CCc1ccc(C(=O)NN(C(=O)c2cc(C)cc(C)c2)C(C)(C)C)cc1`, the result in assay [1], in [3], in [4] and in assay [5] was inactive. Moreover, the AC50 (commonly the concentration giving half of the maximal activity seen) in assay [2] was 11.8 µM (active); in assay [6] it was 17.7 µM (active); in [7], 15.4 µM (active); in [8], 24.2 µM (active).

Regarding `CC(C)(C)C(O)/C(=C\c1ccc(Cl)cc1Cl)n1cncn1` (configuration not stated), the result in assay [1], in assay [9] and in assay [10] was inactive. Also, the AC50 in [2] is 27.8 µM (active); in [3] it was 33.6 µM (active); in [4], 37.2 µM (active); in [5] it was 32.1 µM (active); in [6], 15.8 µM (active); in assay [8], 27.9 µM (active).

Turning to `COC(=O)c1ccccc1S(=O)(=O)NC(=O)N(C)c1nc(C)nc(OC)n1`, the result in assay [1], in assay [2], in [3], in [4], in assay [6] and in [7] was inactive. The outcome in assay [10] and in assay [8] was inactive. For the same compound, the AC50 in assay [5] was 12.9 µM (active).

For `Cc1[nH]c(=O)n(C(C)(C)C)c(=O)c1Cl`, the outcome in assay [1], in [2], in assay [3], in assay [4], in assay [5] and in assay [6] was inactive. Further, the result in assay [7] and in assay [8] was inactive.

As for `CNC(=O)/C=C(\C)OP(=O)(OC)OC`, the outcome in assay [1], in [9], in [2], in assay [3], in assay [4] and in assay [5] was inactive. Also, the outcome in assay [6], in assay [7] and in assay [8] was inactive.

As for `CNC(=O)Oc1cccc(N=CN(C)C)c1`, the outcome in [1], in assay [2], in assay [3], in assay [5], in [6] and in assay [7] was inactive. In addition, the result in assay [8] was inactive. Further, the AC50 in assay [4] was 39 µM (active).

With `O=[N+]([O-])c1c(Cl)c(Cl)c(Cl)c(Cl)c1Cl`, the outcome in assay [1], in assay [3], in [5], in assay [6], in assay [7] and in assay [8] was inactive. Besides, the AC50 is 30.9 µM (active) in [2] and 37.5 µM (active) in assay [4].

Take `Cc1cc(C)nc(NC(=O)NS(=O)(=O)c2ccccc2C(=O)OC2COC2)n1`: the outcome in assay [1], in assay [9], in [2], in assay [3], in [4] and in assay [5] was inactive. Moreover, the result in assay [6], in assay [7] and in assay [8] was inactive.

Turning to `O=C(NC(=O)c1c(F)cccc1F)Nc1ccc(OC(F)(F)C(F)OC(F)(F)F)c(Cl)c1` (configuration not stated), the result in assay [1], in assay [2], in assay [3], in assay [4], in [5] and in [6] was inactive. Besides, the outcome in [7] and in [8] was inactive.

Turning to `COc1nn(CSP(=S)(OC)OC)c(=O)s1`, the outcome in assay [1], in [2], in assay [3], in assay [4], in assay [5] and in [6] was inactive. The result in assay [7] and in assay [8] was inactive.

For the compound `C[C@H]1[C@H](c2ccc(Cl)cc2)SC(=O)N1C(=O)NC1CCCCC1`, the outcome in [1], in assay [5] and in assay [8] was inactive. For the same compound, the AC50 is 12.1 µM (active) in [2]; 12.8 µM (active) in [3]; 15.2 µM (active) in assay [4]; 20 µM (active) in assay [6]; 15.7 µM (active) in [7].

As to `COP(=S)(OC)Oc1ccc(SC)c(C)c1`, the result in [1], in [9], in assay [4], in assay [5] and in [8] was inactive. In addition, the values for the AC50 in assay [3], in [6] and in [7] were 3.97 µM (active), 5.31 µM (active) and 23.2 µM (active), respectively.

Turning to `N#CN`, the outcome in [1], in [2], in assay [3], in assay [4], in assay [5] and in assay [6] was inactive. For the same compound, the outcome in assay [7], in assay [10] and in [8] was inactive.

Take `CC(C)N(C(=O)COc1nnc(C(F)(F)F)s1)c1ccc(F)cc1`: the result in assay [1], in [2], in assay [3], in assay [4], in [6] and in [7] was inactive. The outcome in assay [8] was inactive. In [5], the AC50 was 11.1 µM (active).
